Data as given in PubChem BioAssay AID686978 (National Center for Advancing Translational Sciences (NCATS), 2013).
Screen size: about 420,000 compounds; about 64,000 (15%) were called active. Inconclusive results (about 27%) are left out. Calls follow the shape of the dose curve; as a rule, active = well fitted inhibition curve with a large enough effect; inconclusive = small, poorly fitted or top-dose-only effect; inactive = flat fitted curve, though single readings scatter. These entries were drawn from the full list. A call without a number means that no potency is given here.

Assay: qHTS for Inhibitors of human tyrosyl-DNA phosphodiesterase 1 (TDP1): qHTS in cells in absence of CPT; also: nearly all actives have a fitted effect of over 55% in size
Details: DT40 Tdp1-/- hTDP1 cells, no CPT, ATP luminescence, 48 h; activity change, negative = growth inhibition: at 46.2 µM (top of the series)
In short: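 Stably hTDP1-transfected Tdp1-null chicken DT40 cells were treated with library compounds minus camptothecin and grown for at least 48 hr at 37 °C, after which cellular ATP was quantified by luminescence.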
Potency is read from the fitted curve at half-maximal effect.

Question: For `COc1cc(OC)cc(-c2nc3nc(C)c(CCC(=O)Nc4ccc(C)cc4)c(C)n3n2)c1`, which Potency is on record?
Answer: inactive

Question: With `CC1CN(S(=O)(=O)c2cccc(C(F)(F)F)c2)CN1C(=O)N1CCOCC1` (stereo unspecified) as the compound, how does the Potency read?
Answer: inactive

Question: With `CC(=O)Nc1ccc(S(=O)(=O)NCC2CCC(C(=O)NCCc3ccccc3)CC2)cc1` (stereo unspecified) as the compound, how does the Potency read?
Answer: inactive

Question: With `COc1cccc(CNCCSc2nnnn2C)c1OCc1ccccc1Cl` as the compound, how does the Potency read?
Answer: 20.6 µM (active)

Question: With `COc1cccc(C(=O)Nc2c3c(nn2-c2cccc(C)c2C)CS(=O)(=O)C3)c1OC` as the compound, how does the Potency read?
Answer: 15.8 µM (active)

Question: For `COc1ccccc1CCC(=O)OCC(=O)N1CCN(S(=O)(=O)c2ccc(C)cc2C)CC1`, which Potency is on record?
Answer: 23.1 µM (active)

Question: For `O=S(=O)(NCCc1ccccc1)c1ccccc1`, which Potency is on record?
Answer: inactive

Question: Which Potency does the source give for `COc1ccc(OC)c(NC(=O)CSc2nc3cccnc3n2C)c1` here?
Answer: 16.4 µM (active)

Question: With `CCCCc1ccc(NC(=S)NCCCN2CCOCC2)cc1` as the compound, how does the Potency read?
Answer: inactive

Question: With `O=C(O)c1ccc(-n2nc(-c3ccccc3)c3ccccc3c2=O)cc1` as the compound, how does the Potency read?
Answer: inactive

Question: With `COc1cc2nnn(-c3ccncc3)c2cc1OC` as the compound, how does the Potency read?
Answer: inactive

Question: Which Potency does the source give for `COc1cccc(C(=O)N/N=C(\C)c2cccc(NC(=O)c3ccc(F)cc3)c2)c1OC` here?
Answer: 23.1 µM (active)

Question: With `COc1cccc(Nc2ncc3ncc(=O)n(C4CC4)c3n2)c1` as the compound, how does the Potency read?
Answer: 11.6 µM (active)

Question: For `COc1ccc(/C=C2\SC(=S)N(CCC(=O)N3CCOCC3)C2=O)cc1OC`, which Potency is on record?
Answer: inactive

Question: With `CC1=C(C)CC(C(=O)NC(C)CCc2ccccc2)C(C(=O)O)C1` (stereo unspecified) as the compound, how does the Potency read?
Answer: inactive

Question: Which Potency does the source give for `Cc1ccccc1OCc1ccc(-c2nc(C#N)c(N3CCCCC3)o2)o1` here?
Answer: 23.1 µM (active)

Question: For `NC1=NC2(CCCCC2)N(c2ccc(F)cc2F)C(N)=N1`, which Potency is on record?
Answer: inactive

Question: For `OC[C@@H]1CN(Cc2cccs2)C[C@H](n2cnc3c(Nc4ccccc4)ncnc32)O1`, which Potency is on record?
Answer: inactive

Question: For `COc1ccc(NC(=O)COC(=O)c2ccc(NS(=O)(=O)/C=C/c3ccccc3)cc2)cc1`, which Potency is on record?
Answer: inactive

Question: Which Potency does the source give for `CCOC(=O)c1oc2c(CN3CCN(CCO)CC3)c(O)c(CC)cc2c(=O)c1-c1nc2ccccc2s1` here?
Answer: inactive

Question: With `Cc1ccc(N=C2SCCCN2C(=O)c2cccc(N3C(=O)CCC3=O)c2)cc1Cl` as the compound, how does the Potency read?
Answer: inactive

Question: Which Potency does the source give for `O=C(Cc1ccccc1)NNS(=O)(=O)c1ccc([N+](=O)[O-])cc1` here?
Answer: inactive

Question: For `CC(C)NC(=O)C1(C)CCCCCN1C(=O)c1ccc(-c2ccccc2)cc1` (stereo unspecified), which Potency is on record?
Answer: 9.2 µM (active)

Question: With `COc1ccc2[nH]c(=S)cc(C)c2c1` as the compound, how does the Potency read?
Answer: inactive

Question: Which Potency does the source give for `CC1CCc2c(sc(NC(=O)c3ccc(Cn4cc(Br)cn4)o3)c2C(N)=O)C1` (stereo unspecified) here?
Answer: inactive

Question: With `COc1ccc(CN2C(=O)C(CC(=O)NCc3cccc4ccccc34)CC(C(=O)N3CCOCC3)=C2C)cc1` (stereo unspecified) as the compound, how does the Potency read?
Answer: inactive

Question: With `O=C(NCC1CCCO1)c1ccc2ccccc2n1` (stereo unspecified) as the compound, how does the Potency read?
Answer: inactive

Question: For `O=S(=O)(NCC(c1ccco1)N1CCOCC1)c1cc(F)ccc1F` (stereo unspecified), which Potency is on record?
Answer: inactive

Question: Which Potency does the source give for `COc1ccc(C(=O)NCCn2nc(C)cc2C)cc1OC1CCN(C(C)=O)CC1` here?
Answer: inactive

Question: For `COc1cc(C2C3C(=O)N(c4ccccc4)C(=O)C3ON2c2ccccc2)ccc1O` (stereo unspecified), which Potency is on record?
Answer: inactive

Question: With `c1ccc(-c2ccc(OCCN3CCOCC3)cc2)cc1` as the compound, how does the Potency read?
Answer: inactive

Question: With `CC(C)(C)CC(=O)Nc1nc(C(N)Cc2ccc(C(F)(F)F)cc2)cs1` (stereo unspecified) as the compound, how does the Potency read?
Answer: 16.4 µM (active)

Question: Which Potency does the source give for `O=C(NNC(=O)c1cccc(S(=O)(=O)Nc2ccc(Cl)cc2)c1)c1ccc(=O)[nH]c1` here?
Answer: inactive

Question: Which Potency does the source give for `O=C(O)c1ccccc1NC(=O)c1ccccc1-c1ccccc1C(=O)O` here?
Answer: inactive

Question: For `Cc1csc2nc(COC(=O)c3ccccc3NC(=O)c3ccccc3Cl)cc(=O)n12`, which Potency is on record?
Answer: 11.6 µM (active)

Question: For `O=[N+]([O-])c1ccc2[nH]c3c(c2c1)CCCC3O` (stereo unspecified), which Potency is on record?
Answer: inactive

Question: With `C/C(CC(=O)Nc1ccc(Cl)cc1)=N\NC(=O)C(=O)NCCO` as the compound, how does the Potency read?
Answer: inactive

Question: With `CC1Cc2cc(S(=O)(=O)CCC(=O)Nc3ccc(F)c(Cl)c3)ccc2N1C(=O)C1CC1` (stereo unspecified) as the compound, how does the Potency read?
Answer: 10.3 µM (active)

Question: Which Potency does the source give for `CSc1nc2ccccc2cc1/C=C(\C#N)c1ccc(Cl)cc1Cl` here?
Answer: inactive

Question: With `COC(=O)C1=C(C)N(C)C(=S)NC1c1cc(OC)ccc1OC` (stereo unspecified) as the compound, how does the Potency read?
Answer: inactive

Question: With `COc1ccc(F)cc1S(=O)(=O)N1CCCCC1` as the compound, how does the Potency read?
Answer: inactive

Question: For `COC(=O)C(C)n1cnc2c(nnn2-c2cccc(Cl)c2)c1=O` (stereo unspecified), which Potency is on record?
Answer: inactive

Question: With `CC(=O)c1cccc(OCC(=O)OCC(=O)Nc2cc(S(=O)(=O)N3CCCCC3)ccc2C)c1` as the compound, how does the Potency read?
Answer: inactive

Question: With `[O-][n+]1ccc(OCc2ccccc2)cc1` as the compound, how does the Potency read?
Answer: inactive

Question: For `COc1ccccc1CC(=O)NCCc1c[nH]c2ccccc12`, which Potency is on record?
Answer: inactive

Question: With `Cc1cccc(CSc2nnc(Cn3c(=O)sc4ccccc43)n2C)c1` as the compound, how does the Potency read?
Answer: inactive

Question: With `CCC(=O)N1CCc2cc(Br)cc(S(=O)(=O)CCC(=O)NCc3ccccc3OC)c21` as the compound, how does the Potency read?
Answer: inactive

Question: For `CC(=O)c1c(-c2ccccc2)c2ccccc2[nH]c1=O`, which Potency is on record?
Answer: inactive

Question: Which Potency does the source give for `CCc1ccc(OC(C)C(=O)Nc2ccc(S(=O)(=O)Nc3cc(C)on3)cc2)cc1` (stereo unspecified) here?
Answer: inactive

Question: With `Cc1ccc(C(=O)NCCSc2c(C)[nH]c3ccccc23)cc1C` as the compound, how does the Potency read?
Answer: 25.9 µM (active)

Question: Which Potency does the source give for `CCCCNC(=O)C1CCC(=O)N1CCc1ccccc1` (stereo unspecified) here?
Answer: inactive

Question: With `COc1cc(-c2cc3n(C)c(C)c(CCC(=O)Nc4ccc(F)cc4)c(=O)n3n2)cc(OC)c1OC` as the compound, how does the Potency read?
Answer: inactive

Question: With `CN(C)c1ccc(/C=N\S(=O)(=O)c2ccccc2)cc1` as the compound, how does the Potency read?
Answer: inactive

Question: With `O=C(COC(=O)CCc1c[nH]c(=O)[nH]1)Nc1ccccc1Cl` as the compound, how does the Potency read?
Answer: inactive

Question: For `Cc1cc(NC(=O)COC(=O)COc2ccc(Cl)cc2C)c([N+](=O)[O-])cc1C`, which Potency is on record?
Answer: inactive

Question: With `CCN1CCC2(CCN(Cc3cn[nH]c3-c3ccc(OC)c(F)c3)C2)C1` (stereo unspecified) as the compound, how does the Potency read?
Answer: inactive

Question: With `COc1ccc(Cn2cc(CN3CCS(=O)(=O)N(Cc4ccc(-c5cccc(Cl)c5)cc4)C(C)C3=O)nn2)cc1` (stereo unspecified) as the compound, how does the Potency read?
Answer: 25.9 µM (active)

Question: With `Cc1cc(C)c(C#N)c(SCc2ccccc2C(=O)O)n1` as the compound, how does the Potency read?
Answer: inactive

Question: Which Potency does the source give for `CC(O)c1nc2c(c(=O)n(C)c(=O)n2C)n1C` (stereo unspecified) here?
Answer: inactive

Question: For `O=C(NCc1ccncc1)C1CCN(C(=O)c2cccc(Cl)c2)CC1`, which Potency is on record?
Answer: inactive

Question: Which Potency does the source give for `Cc1cnc(C(=O)Oc2cccc(Cl)c2Cl)cn1` here?
Answer: inactive

Question: For `CCOC(=O)N1CCN(C(=O)C2CC(c3ccc(F)cc3)=NO2)CC1` (stereo unspecified), which Potency is on record?
Answer: inactive

Question: For `Cc1cccc2c1-c1sc(C(=O)NCCCN3CCc4ccccc4C3)cc1CO2`, which Potency is on record?
Answer: 20.6 µM (active)

Question: For `O=C(Nc1cccc(F)c1)[C@@H]1CCCN1`, which Potency is on record?
Answer: inactive

Question: For `CCOC(=O)c1[nH]c2ccc(OC)cc2c1NC(=O)N1CCOCC1`, which Potency is on record?
Answer: inactive

Question: Which Potency does the source give for `C(=N\N1CCN(c2ccccn2)CC1)/C1=C(N2CCOCC2)C(=C/c2ccccc2)/CC1` here?
Answer: 16.4 µM (active)

Question: For `CCOC(=O)C1CCN(C(=O)c2ccc3c(=O)n4nc(Nc5ccccc5CC)sc4nc3c2)CC1`, which Potency is on record?
Answer: 10.3 µM (active)

Question: With `NC(=O)c1ccc(-c2csnn2)cc1` as the compound, how does the Potency read?
Answer: inactive

Question: Which Potency does the source give for `CCOC(=O)c1cc(=O)c2ccc(OCc3ccccc3)cc2o1` here?
Answer: inactive

Question: Which Potency does the source give for `CCOC(=O)C1=C(O)/C(=C/c2ccc(OCC(=O)Nc3ccc(C)cc3)cc2)N=C1C` here?
Answer: inactive

Question: Which Potency does the source give for `COc1ccc(C(C(=O)NCc2ccccc2)n2c(=O)c(-c3ccccc3)nc3ccccc32)cc1` (stereo unspecified) here?
Answer: 16.4 µM (active)
